Drawing on PubChem BioAssay (NCI), this text covers growth inhibition for 14 molecules.

Structures are written as SMILES. This is part of a sample that, as a whole, favours compounds with a hit. Of some 79,000 tested, about 15% had one in any assay. Active and inactive are the calls of the source. Cut-off read from the data, not from the text of the source: active = growth inhibition above about 70%; inactive = the rest.

This test is described as follows: NCI Yeast Anticancer Drug Screen. Data for the bub3 strain (AID 167). The following applies: S. cerevisiae bub3 mutant strain, stronger effect = higher value. The protocol: Growth inhibition of yeast strains with defined genetic alterations is measured as a screen for potential anti-cancer activity. Selected strains with alterations in DNA damage repair or cell cycle control were exposed to compounds and growth inhibition was measured relative to vehicle treated controls. The strain used in this assay is bub3

The mark [1] stands for this setting: at 5.0 µM (retest, dose inferred, filed as 0.5).
Where [2] appears, read: at 50.0 µM (retest, dose inferred, filed as 5.0).

As for `Cc1cc(O)c(C)c(C)c1N=Nc1ccccc1`, the growth inhibition reads like this: under setting [1], -70% (inactive); under setting [2], -47% (inactive); (at 50.0 µM) 63.8% (inactive).

As to `COC(=O)C(=[N+]=[N-])C(=O)c1ccc(Cl)cc1`, the growth inhibition is -14% (inactive) under setting [1], -14% (inactive) under setting [2] and 28.9% (inactive) (at 50.0 µM).

In the case of `Cc1cccc2c1Oc1ccccc1C2N1C(=O)/C(=C/c2ccccc2Cl)SC1=S` (configuration not stated), the growth inhibition under setting [1] is 99% (active), the growth inhibition under setting [2] is 74% (active) and the growth inhibition (at 50.0 µM) was 12.6% (inactive).

For `CCCCCCC(O)(CCCCCC)CCCCCC`, the growth inhibition is 0% (inactive) under setting [1], -12% (inactive) under setting [2] and 5.3% (inactive) (at 50.0 µM).

Consider `CCc1[nH]c2ccccc2c1N1C(=O)CC2(CCN(Cc3ccccc3)CC2)CC1=O`, for which the growth inhibition is, setting by setting: under setting [1], -6% (inactive); under setting [2], 8% (inactive); (at 50.0 µM) 35.5% (inactive).

In the case of `O=C1C(N=Nc2ccccc2)=C(O)C2C3C=CC(C3)C12` (configuration not stated), the growth inhibition under setting [1] was 1% (inactive), the growth inhibition under setting [2] was 98% (active) and the growth inhibition (at 50.0 µM) was 98.2% (active).

As to `CCOc1c(N=Nc2ccccc2OC)c(-c2ccccc2)nn1C(N)=S`, the growth inhibition was -1% (inactive) under setting [1], 29% (inactive) under setting [2] and 26.8% (inactive) (at 50.0 µM).

As to `Cc1cc(NC(=S)SC(C)C)ccc1Br`, the growth inhibition by setting is: under setting [1], 7% (inactive); under setting [2], 99% (active); (at 50.0 µM) 99.5% (active).

Turning to `Oc1cc(Cl)cc2cc(Cl)cnc12`, the growth inhibition under setting [1] was 98% (active), the growth inhibition under setting [2] was 99% (active) and the growth inhibition (at 50.0 µM) was 87.8% (active).

As to `CC(=O)Nc1ccc2c(c1)Cc1cccc(F)c1-2`, the growth inhibition by setting is: under setting [1], 17% (inactive); under setting [2], 8% (inactive); (at 50.0 µM) 61.9% (inactive).

For the molecule `O=C1CC2(CCCC2)C(=O)N1c1ccc(N2C(=O)CC3(CCCC3)C2=O)cc1`, the growth inhibition is 0% (inactive) under setting [1], -4% (inactive) under setting [2] and -0.9% (inactive) (at 50.0 µM).

Take `CC(C)C1=CC(=O)C2=C(CCC3C(C)(C(=O)O)CCC[C@]23C)C1=O` (some centres not stated): the growth inhibition was 54% (inactive) under setting [1], 98% (active) under setting [2] and 92.3% (active) (at 50.0 µM).

`CC(C)(C)OC(=O)c1ccc(NCC2=C(Br)C(=O)C=CC2=O)cc1`: the growth inhibition was 0% (inactive) under setting [1], 96% (active) under setting [2] and 80.8% (active) (at 50.0 µM).

In the case of `Cn1cnc2[nH]c(Cl)nc(=S)c21`, the growth inhibition by setting is: under setting [1], -1% (inactive); under setting [2], -4% (inactive); (at 50.0 µM) 11.9% (inactive).
